Assay results as given in PubChem BioAssay (NCATS).
Inconclusive results are not listed. The source made the active and inactive calls. Unless noted, calls follow the shape of the dose curve; as a rule, active = well fitted curve in the direction sought with a large enough effect; inconclusive = small, poorly fitted or top-dose-only effect, or another doubt; inactive = no such curve, though single readings can be large; an effect the other way counts as inactive or inconclusive.

Columns and labels:
[1] = molecular target: Lysosomal acid glucosylceramidase (Homo sapiens) (UniProt P04062); assay: Glucocerebrosidase-p2 (AID 348; in the data active = potency below about 10 µM; also: potency is read from the fitted curve at half-maximal effect); conditions: purified GBA, blue fluorogenic substrate, 40 min
Outline: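 Compounds titrated from 0.6 nM upwards against 0.2 nM enzyme in pH 5.9 citric acid/KH2PO4, taurocholate, tween-20; blue fluorogenic substrate 80 uM, 40 min room temperature, stopped and read Ex 365/Em 440 for AC50.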

[2] = AP1 Signaling Pathway (AID 357; active = well fitted curve in either direction with a large enough effect, not every such curve was filed as active;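 also: ME-180 reporter cells stimulated with EGF at its EC50 level; % is scaled to controls: 0 for no effect and ±100 for the full control effect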); conditions: ME-180 AP-1-bla reporter, EGF-induced, beta-lactamase ratio, 5 h; at 7.69 µM (top of the series) unless noted
Outline: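 A ratiometric CCF4 readout (405 nm excitation; 460 and 530 nm emission) quantified AP-1-driven beta-lactamase in ME-180 cells after 5 h with compound and EC50 EGF; AC50 values were derived for activators and inhibitors.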

[3] = NFAT Signaling Pathway (AID 444; active = well fitted curve in either direction with a large enough effect, not every such curve was filed as active;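 also: carbachol stimulus at about its EC50 of 1 µM final; % is scaled to controls: 0 for no effect and ±100 for the full control effect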); conditions: Jurkat NFAT-bla M1, carbachol, beta-lactamase ratio, 5 h; at 7.69 µM (top of the series) unless noted
Outline: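 Jurkat cells carrying an NFAT-driven β-lactamase reporter and co-transfected muscarinic M1 receptor were treated with compound plus carbachol (1 uM final, an EC50 level) for 5 h at 37 °C. CCF4 loading followed for 1 h at RT; 460/530 nm ratio gave %activity.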

[4] = Stat Signaling Pathway (AID 446; active = well fitted curve in either direction with a large enough effect, not every such curve was filed as active;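 also: ME-180 cervical cancer cells given 40 pM IL-6 alongside compound; SIE-controlled beta-lactamase reporter measured as 460/530 nm FRET emission ratio; % is scaled to controls: 0 for no effect and ±100 for the full control effect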)
Outline: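 ME-180 SIE-bla cells; overnight plating; cpd + IL-6 40 pM, 5 h, 37 C; LiveBLAzer 2.5 h RT; 460/530 nm emission ratio. Normalized to 300 pM IL-6 and 125 nM JAK inhibitor controls.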

[5] = molecular target: Glucocorticoid receptor (Homo sapiens) (UniProt P04150); assay: GR-EFC Redistribution (AID 451; calls by dose curve; also: potency is read from the fitted curve at half-maximal effect); conditions: CHO-K1 GR-EFC translocation, beta-gal luminescence, 2 h
Outline: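 CHO-K1 cells stably expressing nuclear-localized β-gal enzyme acceptor and GR fused C-terminally to the enzyme donor fragment; ligand-driven nuclear translocation restores β-gal by complementation. Compounds titrated up to 46 uM final, 2 h at 37 °C; luminescence read.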

[6] = molecular target: Mitogen-activated protein kinase 10 (Mus musculus) (UniProt Q61831); assay: JNK3 AlphaScreen Assay (AID 530; active = well fitted curve in either direction with a large enough effect, not every such curve was filed as active;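 also: kinase came from lysate of stimulated human HepG2 cells; signal reports phosphorylation of biotinylated GST-cJun 1-79 at Ser73 with 10 µM ATP; % is scaled to controls: 0 for no effect and ±100 for the full control effect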)
Outline: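 Inhibitors reduce antibody binding to phosphorylated biotin-cJun, lowering AlphaScreen luminescence. Lysates from HepG2 cells pre-activated by IL-1beta plus TNF-alpha supplied JNK3; compounds were titrated.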

[7] = molecular target: Ubiquitin carboxyl-terminal hydrolase 1 (Homo sapiens) (UniProt O94782); assay: Inhibitors of USP1/UAF1: Pilot qHTS (AID 504865);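 also: rhodamine fluorescence freed from ubiquitin-rhodamine substrate followed over time; top concentration of the series differs between compounds; % is scaled to controls: 0 for no effect and ±100 for the full control effect; nearly all actives have a fitted effect of over 35% in size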
Outline: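 1nM USP1/UAF1 + cpd, 15 min RT; start w/ Ub-Rho 150nM final; kinetic FL 480/540 nm, 6 reads q60 s. Buffer 50mM HEPES pH 7.8, 0.5mM EDTA, 1mM TCEP, 0.01% Tween-20, 0.1 mg/ml BSA.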

[8] = molecular target: Glucocorticoid receptor (Homo sapiens) (UniProt P04150); assay: GR-GFP Redistribution (AID 450;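 active = compounds whose dose series gives a full or clear partial fitted curve of increased nuclear translocation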; also: potency is read from the fitted curve at half-maximal effect); conditions: U2OS GR-GFP nuclear translocation, laser cytometry, 2 h
[9] = molecular target: 3',5'-cyclic-AMP phosphodiesterase 4B (Homo sapiens) (UniProt Q07343); assay: qHTS Assay for Inhibitors of PDE-IV (AID 607; active = well fitted activation curve with a large enough effect in the main read-out, with a control signal flat, not every such curve was filed as active; also: % of control where 0% means no effect)
Outline: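 ACTOne HEK293 cells carry a modified cAMP-gated CNG channel and express endogenous PDE4; plated 1000 cells/well, compounds up to 22.9 uM final. Membrane-potential dye fluorescence (ex 535/em 590) was read; parental cells received 10 uM forskolin + 100 uM RO 20-1724.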

[10] = Viability counterscreen for antagonist of constitutive androstane receptor (CAR) against the NCATS DSHEA and TCM libraries (AID 1794837);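 also: compound exposure lasted 24 h before viability reading; 0% is about no effect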
Outline: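 Cell viability, CellTiter-Fluor, Ex/Em 405/540 nm, 1 h at 37C. HepG2-CYP2B6-hCAR, 2,500 cells/well; cpds + CITCO 48 uM final (antagonist mode), 24 h, 37C/5% CO2.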

[11] = Viability counterscreen for agonist of constitutive androstane receptor (CAR) against the NCATS DSHEA and TCM libraries (AID 1794838); also: 0% is about no effect
Outline: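 Viability by CellTiter-Fluor fluorescence, 405/540 nm, after 1 h at 37C. HepG2-CYP2B6-hCAR cells were exposed 24 h to test substances in presence of 0.75 uM PK11195 (final).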

[12] = molecular target: Nuclear receptor subfamily 1 group I member 3 (Homo sapiens) (UniProt Q14994); assay: Primary qHTS for agonist of constitutive androstane receptor (CAR) against the NCATS DSHEA and TCM libraries (AID 1794839); also: potency is read from the fitted curve at half-maximal effect;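 as to activation: HepG2 cells expressing human CAR with a CYP2B6 reporter plus PK11195 antagonist; 0% is about no effect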
Outline: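 Luminescence from ONE-Glo luciferase was the agonist read-out in HepG2-CYP2B6-hCAR cells exposed 24 h to test substances. Wells also held the CAR antagonist PK11195 at 0.75 µM final. Viability was by CellTiter-Fluor fluorescence.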

[13] = HepG2 viability counterscreen (readout 2: ATP content) against the NCATS DSHEA and TCM libraries (AID 1794840); also: 0% is about no effect
Outline: (§1)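 1,000 HepG2 cells/well, 4 h attach; compounds ~24 h, 37C/5% CO2. Readout 1: GF-AFC 25 uM final, 30 min, fluorescence 380/510 nm. Readout 2: CellTiter-Glo, 30 min RT, luminescence.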

[14] = HepG2 viability counterscreen (readout 1: protease activity) against the NCATS DSHEA and TCM libraries (AID 1794841);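 also: cells exposed to compounds for about 24 h before the protease read; 0% is about no effect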
Outline: as §1

[15] = molecular target: Cytochrome P450 2D6 (Homo sapiens) (UniProt P10635); assay: qHTS for inhibitors of CYP2D6 against the NCATS DSHEA and TCM libraries (AID 1919972); also: % is scaled to controls: 0 for no effect and ±100 for the full control effect
Outline: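 Luminescent P450-Glo read-out of CYP2D6 turnover of a luciferin substrate after NADPH-driven reaction of 30-45 min at room temperature. Compounds were first preincubated 15 min with enzyme at titrated concentrations; quinidine was the intraplate control.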

[16] = KB-3-1 P-gp reporter qHTS against the NCATS DSHEA and TCM libraries (AID 1919975); also: 0% is about no effect
Outline: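 CellTiter-Glo luminescence viability readout; KB-3-1 parental cells, 500/well, attached ~4 h, then compound for ~72 h, 37C, 5% CO2. Bortezomib intraplate control.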

[17] = qHTS Counterscreen for compound interference against the NCATS DSHEA and TCM libraries (AID 1919978); conditions: firefly luciferase detection reagent interference, luminescence;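 also: compounds preincubated with 1 µM D-luciferin or buffer before detection reagent; % of control where 0% means no effect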
Outline: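 Luminescence counterscreen for detection-kit interference: compounds at 19.5 nM–39.8 uM final, 15 min RT with 1 uM D-luciferin or buffer only; detection reagent added, 30 min RT, then read.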

[18] = Dual reporter qHTS for agonist of Pregnane X Receptor (hPXR) against the NCATS DSHEA and TCM libraries: Fluorescence readout (AID 1920058); also: 0% is about no effect
Outline: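 HepG2 hPXR-Luc, 2000 cells/well, 5 h attach; cpds ~24 h, 37 °C/5% CO2; CellTiter-Fluor 1 h; fluor. Ex/Em 405/540 nm = viability.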

[19] = molecular target: Nuclear receptor subfamily 1 group I member 2 (Homo sapiens) (UniProt O75469); assay: Dual reporter qHTS for agonist of Pregnane X Receptor (hPXR) against the NCATS DSHEA and TCM libraries: Luminescence readout (AID 1920059); also: 0% is about no effect
Outline: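 hPXR-LucHepG2 cells in phenol red-free DMEM with 5% charcoal-stripped FBS, 2000 cells/well, attached 5 h, then exposed 24 h at 37C to compounds; rifampicin as positive agonist control (2.8 nM–92 uM). Luciferase luminescence read.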

[20] = molecular target: Nuclear receptor subfamily 1 group I member 2 (Homo sapiens) (UniProt O75469); assay: Dual reporter qHTS for antagonist of Pregnane X Receptor (hPXR) against the NCATS DSHEA and TCM libraries: Luminescence Readout (AID 1920060);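 also: HepG2 cells carrying hPXR luciferase reporter stimulated with rifampicin at 2 µM; 0% is about no effect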
Outline: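 Antagonist mode: rifampicin 2 uM final co-added with compounds to hPXR-LucHepG2 cells for 24 h at 37C. Viability by CellTiter-Fluor, Ex/Em 405/540 nm, 1 h; reporter by ONE-Glo luminescence.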

Chain of Nuclear receptor subfamily 1 group I member 2 (Homo sapiens) (O75469 whole entry, looked up): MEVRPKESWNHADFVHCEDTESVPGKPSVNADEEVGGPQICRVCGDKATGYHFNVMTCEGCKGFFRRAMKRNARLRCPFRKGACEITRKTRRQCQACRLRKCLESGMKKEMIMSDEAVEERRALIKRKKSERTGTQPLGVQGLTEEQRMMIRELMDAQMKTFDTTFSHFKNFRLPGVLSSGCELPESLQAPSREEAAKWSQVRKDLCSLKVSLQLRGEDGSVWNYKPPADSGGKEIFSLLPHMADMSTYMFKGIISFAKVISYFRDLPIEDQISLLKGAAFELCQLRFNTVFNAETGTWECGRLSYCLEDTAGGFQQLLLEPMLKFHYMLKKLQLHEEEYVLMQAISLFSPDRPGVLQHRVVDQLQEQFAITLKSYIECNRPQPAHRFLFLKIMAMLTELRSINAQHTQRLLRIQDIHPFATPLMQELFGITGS
Chain of Cytochrome P450 2D6 (Homo sapiens) (P10635 whole entry, looked up): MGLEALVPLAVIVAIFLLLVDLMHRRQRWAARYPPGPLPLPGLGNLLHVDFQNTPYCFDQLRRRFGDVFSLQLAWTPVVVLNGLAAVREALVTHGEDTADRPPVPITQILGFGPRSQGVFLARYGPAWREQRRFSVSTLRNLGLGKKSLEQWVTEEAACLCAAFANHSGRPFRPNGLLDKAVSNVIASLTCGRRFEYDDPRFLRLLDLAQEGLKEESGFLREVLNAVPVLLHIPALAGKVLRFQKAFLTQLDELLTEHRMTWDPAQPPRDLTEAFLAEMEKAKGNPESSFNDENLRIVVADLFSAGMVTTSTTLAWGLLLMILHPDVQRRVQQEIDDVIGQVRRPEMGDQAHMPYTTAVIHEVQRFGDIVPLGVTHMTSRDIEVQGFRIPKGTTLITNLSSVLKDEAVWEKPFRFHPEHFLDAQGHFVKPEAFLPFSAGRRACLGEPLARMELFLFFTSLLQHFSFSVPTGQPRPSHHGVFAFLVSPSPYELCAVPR
Chain of 3',5'-cyclic-AMP phosphodiesterase 4B (Homo sapiens) (Q07343 whole entry, looked up): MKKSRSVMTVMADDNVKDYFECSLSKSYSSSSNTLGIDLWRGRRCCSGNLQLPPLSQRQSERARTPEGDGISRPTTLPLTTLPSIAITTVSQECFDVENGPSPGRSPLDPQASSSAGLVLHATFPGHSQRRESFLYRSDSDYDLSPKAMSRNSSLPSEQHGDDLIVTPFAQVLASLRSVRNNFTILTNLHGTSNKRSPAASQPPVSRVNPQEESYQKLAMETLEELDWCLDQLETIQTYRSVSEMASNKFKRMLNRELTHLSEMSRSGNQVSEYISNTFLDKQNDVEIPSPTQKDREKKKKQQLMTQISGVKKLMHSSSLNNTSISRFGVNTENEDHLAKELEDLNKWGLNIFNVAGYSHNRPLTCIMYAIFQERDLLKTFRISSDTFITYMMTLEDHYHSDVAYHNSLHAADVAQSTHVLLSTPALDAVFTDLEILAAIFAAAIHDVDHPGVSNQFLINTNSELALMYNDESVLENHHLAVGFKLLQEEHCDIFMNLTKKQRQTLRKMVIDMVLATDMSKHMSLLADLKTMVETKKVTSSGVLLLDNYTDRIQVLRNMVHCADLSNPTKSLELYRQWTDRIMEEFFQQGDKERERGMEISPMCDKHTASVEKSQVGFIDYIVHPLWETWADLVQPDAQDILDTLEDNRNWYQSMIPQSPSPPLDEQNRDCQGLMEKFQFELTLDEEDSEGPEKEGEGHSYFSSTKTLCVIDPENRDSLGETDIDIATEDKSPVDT
Chain of Lysosomal acid glucosylceramidase (Homo sapiens) (P04062 whole entry, looked up): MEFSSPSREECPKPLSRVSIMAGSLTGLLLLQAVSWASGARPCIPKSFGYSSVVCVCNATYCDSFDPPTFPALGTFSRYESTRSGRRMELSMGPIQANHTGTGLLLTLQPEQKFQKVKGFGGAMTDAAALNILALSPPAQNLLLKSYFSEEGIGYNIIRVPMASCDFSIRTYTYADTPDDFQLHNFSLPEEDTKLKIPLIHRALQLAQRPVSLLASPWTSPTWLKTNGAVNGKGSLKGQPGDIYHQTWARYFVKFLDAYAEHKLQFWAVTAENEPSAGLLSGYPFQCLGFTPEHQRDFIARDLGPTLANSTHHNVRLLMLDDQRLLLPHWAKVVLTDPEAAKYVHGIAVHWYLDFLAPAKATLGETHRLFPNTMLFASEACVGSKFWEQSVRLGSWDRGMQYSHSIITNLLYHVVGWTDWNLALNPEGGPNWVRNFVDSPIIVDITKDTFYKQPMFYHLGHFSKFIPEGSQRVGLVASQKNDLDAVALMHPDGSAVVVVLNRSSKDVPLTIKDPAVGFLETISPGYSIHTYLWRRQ
Chain of Nuclear receptor subfamily 1 group I member 3 (Homo sapiens) (Q14994 whole entry, looked up): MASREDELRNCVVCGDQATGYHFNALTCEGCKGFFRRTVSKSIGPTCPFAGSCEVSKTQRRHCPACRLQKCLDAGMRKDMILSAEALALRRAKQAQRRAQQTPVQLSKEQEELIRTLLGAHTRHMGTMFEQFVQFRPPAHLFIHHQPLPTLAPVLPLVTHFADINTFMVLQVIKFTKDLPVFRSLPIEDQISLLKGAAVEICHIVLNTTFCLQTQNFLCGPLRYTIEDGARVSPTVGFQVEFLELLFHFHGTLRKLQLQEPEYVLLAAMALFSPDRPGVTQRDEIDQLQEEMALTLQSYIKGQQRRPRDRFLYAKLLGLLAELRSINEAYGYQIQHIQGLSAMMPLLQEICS
Chain of Ubiquitin carboxyl-terminal hydrolase 1 (Homo sapiens) (O94782 whole entry, looked up): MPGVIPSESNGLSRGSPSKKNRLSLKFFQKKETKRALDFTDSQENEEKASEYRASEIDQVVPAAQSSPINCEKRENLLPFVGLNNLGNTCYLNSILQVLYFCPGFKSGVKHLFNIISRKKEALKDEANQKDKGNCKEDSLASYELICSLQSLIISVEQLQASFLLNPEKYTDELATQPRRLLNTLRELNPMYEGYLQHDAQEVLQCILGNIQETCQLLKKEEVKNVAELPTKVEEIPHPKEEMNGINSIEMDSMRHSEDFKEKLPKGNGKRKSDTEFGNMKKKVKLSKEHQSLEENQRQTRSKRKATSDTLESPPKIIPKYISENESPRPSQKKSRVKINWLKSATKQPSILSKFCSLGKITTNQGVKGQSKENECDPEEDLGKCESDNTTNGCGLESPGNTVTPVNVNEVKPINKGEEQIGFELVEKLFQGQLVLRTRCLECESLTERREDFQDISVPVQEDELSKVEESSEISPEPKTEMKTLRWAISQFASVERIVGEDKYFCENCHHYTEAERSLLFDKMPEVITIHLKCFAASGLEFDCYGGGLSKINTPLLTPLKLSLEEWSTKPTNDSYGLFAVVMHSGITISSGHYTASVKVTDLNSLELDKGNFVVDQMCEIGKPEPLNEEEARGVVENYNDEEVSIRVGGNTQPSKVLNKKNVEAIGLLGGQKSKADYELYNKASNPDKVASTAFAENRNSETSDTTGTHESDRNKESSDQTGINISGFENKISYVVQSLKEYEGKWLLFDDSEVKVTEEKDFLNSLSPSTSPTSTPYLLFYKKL
Chain of Glucocorticoid receptor (Homo sapiens) (P04150 whole entry, looked up, the tested form may be a part): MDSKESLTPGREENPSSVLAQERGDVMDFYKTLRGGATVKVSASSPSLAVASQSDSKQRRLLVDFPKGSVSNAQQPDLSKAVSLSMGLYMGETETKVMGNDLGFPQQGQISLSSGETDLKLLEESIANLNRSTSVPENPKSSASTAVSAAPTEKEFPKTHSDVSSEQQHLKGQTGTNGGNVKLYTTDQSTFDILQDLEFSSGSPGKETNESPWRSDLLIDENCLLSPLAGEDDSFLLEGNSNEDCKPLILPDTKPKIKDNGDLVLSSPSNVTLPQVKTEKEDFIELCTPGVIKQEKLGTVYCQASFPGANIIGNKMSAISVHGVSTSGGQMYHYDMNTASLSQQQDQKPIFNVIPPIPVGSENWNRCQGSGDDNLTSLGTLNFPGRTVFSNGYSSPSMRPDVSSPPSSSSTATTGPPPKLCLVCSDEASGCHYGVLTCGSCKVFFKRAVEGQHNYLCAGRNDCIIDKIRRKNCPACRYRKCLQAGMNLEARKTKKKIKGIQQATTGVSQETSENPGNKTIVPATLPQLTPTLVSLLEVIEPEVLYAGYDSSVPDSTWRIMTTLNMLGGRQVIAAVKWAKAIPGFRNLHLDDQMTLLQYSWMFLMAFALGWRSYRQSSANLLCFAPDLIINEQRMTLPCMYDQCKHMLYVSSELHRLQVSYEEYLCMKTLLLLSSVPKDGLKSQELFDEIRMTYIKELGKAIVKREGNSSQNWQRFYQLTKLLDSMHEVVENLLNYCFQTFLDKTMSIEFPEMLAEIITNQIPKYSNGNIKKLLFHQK

c1cncc(CNc2nc(-c3cccnc3)nc3ccccc23)c1
inactive: Potency [1] > 11.4 µM | activity change, negative = inhibition [2] -12.9% | activity change, negative = inhibition [3] -15.2% | outcome [4] | Potency [5] > 46 µM | Potency [6] | Potency [7]

c1cn(-c2ncnc3ccc(-c4ccoc4)cc23)cn1
inactive: Potency [1] > 11.4 µM | activity change, negative = inhibition [3] -5.74% | outcome [4] | Potency [8] > 46 µM | Potency [5] > 46 µM | Potency [6] | Potency [9] | Potency [7]

Cn1c(=O)c(-c2ccc(Cl)cc2)nc2cncnc21
inactive: Potency [1] > 11.4 µM | activity change, negative = inhibition [2] -6.64% | activity change, negative = inhibition [3] -0.619% | outcome [4] | Potency [8] > 9.22 µM | Potency [5] > 46 µM | Potency [6] | Potency [9]

Clc1ccccc1-c1nc(-n2ccnc2)c2ccccc2n1
inactive: Potency [1] > 11.4 µM | activity change, negative = inhibition [2] -5.23% | activity change, negative = inhibition [3] -17.9% | outcome [4] | Potency [5] > 46 µM | Potency [6] | Potency [7]

COc1cccc(Nc2ncc3ncc(=O)n(Cc4ccc(F)cc4)c3n2)c1
inactive: Potency [1] > 11.4 µM | activity change, negative = inhibition [2] -28.1% | activity change, negative = inhibition [3] -8.23% | outcome [4] | Potency [8] > 9.22 µM | Potency [5] > 46 µM | Potency [6] | Potency [7]

CN(C)c1ncc2nc(CCc3ccccc3)c(=O)n(CCc3ccccc3)c2n1
inactive: Potency [1] > 11.4 µM | activity change, negative = inhibition [2] -11.1% | activity change, negative = inhibition [3] -22.4% | outcome [4] | Potency [8] > 9.22 µM | Potency [5] > 46 µM

Cc1nc2cnc(OCc3ccccc3)nc2n(CCc2ccccc2)c1=O
inactive: activity change, negative = inhibition [2] 2.1% | activity change, negative = inhibition [3] -10.4% | outcome [4] | Potency [8] > 9.22 µM | Potency [5] > 46 µM

COc1ccc2[nH]cc(CCNc3ncncc3-c3ccoc3)c2c1
inactive: activity change, negative = inhibition [3] -12% | outcome [4] | Potency [8] > 46 µM | Potency [5] > 46 µM | Potency [6] | Potency [9] | Potency [7]

C=C1C[C@@]23CC[C@H]4[C@@](C)(CCC[C@@]4(C)C(=O)O[C@@H]4O[C@H](CO)[C@@H](O)[C@H](O)[C@H]4O)[C@@H]2CC[C@]1(O[C@@H]1O[C@H](CO)[C@@H](O)[C@H](O[C@@H]2O[C@H](CO)[C@@H](O)[C@H](O)[C@H]2O)[C@H]1O[C@@H]1O[C@@H](C)[C@H](O)[C@@H](O)[C@H]1O)C3
inactive: outcome [10] | outcome [11] | Potency [12] | outcome [13] | outcome [14] | Potency [15] | outcome [16] | max response [17] 2.19% | outcome [18] | Potency [19] | outcome [20]

COc1ccc2[nH]cc(CCNc3ncncc3-c3cccc(C#N)c3)c2c1
inactive: activity change, negative = inhibition [2] -18.6% | activity change, negative = inhibition [3] -10.2% | outcome [4] | Potency [8] > 46 µM | Potency [5] > 46 µM | Potency [6] | Potency [9] | Potency [7]

CC1(C)C2CCC1(C)C(O)C2 (stereo not drawn)
inactive: outcome [10] | outcome [11] | Potency [12] | outcome [13] | outcome [14] | Potency [15] | outcome [16] | max response [17] 1.58% | outcome [18] | Potency [19] | outcome [20]

O=C(O)CC(O)(C(=O)O)C(O)C(=O)O (stereo not drawn)
inactive: outcome [10] | outcome [11] | Potency [12] | outcome [13] | outcome [14] | Potency [15] | outcome [16] | max response [17] 1.8% | outcome [18] | Potency [19] | outcome [20]

COc1ccc2[nH]cc(CCNc3ncncc3-c3ccccc3C)c2c1
inactive: Potency [1] > 11.4 µM | activity change, negative = inhibition [3] 7.13% | outcome [4] | Potency [8] > 46 µM | Potency [5] > 46 µM | Potency [6] | Potency [9] | Potency [7]

CN1CCN(c2ncnc3ccc(-c4cccc(C#N)c4)cc23)CC1
inactive: Potency [1] > 11.4 µM | activity change, negative = inhibition [2] -0.311% | activity change, negative = inhibition [3] -4.66% | outcome [4] | Potency [8] > 46 µM | Potency [5] > 46 µM | Potency [6]

COc1ccc(-c2coc3cc(O[C@@H]4O[C@H](CO)[C@@H](O)[C@H](O)[C@H]4O)ccc3c2=O)cc1
inactive: outcome [10] | outcome [11] | outcome [13] | outcome [14] | Potency [15] | outcome [16] | max response [17] 3.05% | outcome [18] | Potency [19] | outcome [20]
active: Potency [12] 11.2 µM

C[C@@H]1O[C@@H](OC[C@H]2OC(Oc3c(-c4ccc(O)c(O)c4)oc4cc(O)cc(O)c4c3=O)[C@H](O)[C@@H](O)[C@@H]2O)[C@H](O)[C@H](O)[C@H]1O (stereo partly drawn)
inactive: outcome [10] | outcome [11] | Potency [12] | outcome [13] | outcome [14] | Potency [15] | outcome [16] | max response [17] -2.59% | outcome [18] | Potency [19] | outcome [20]

COc1ccc2[nH]cc(CCNc3nc(-c4ccccc4OC)nc4ccccc34)c2c1
inactive: Potency [1] > 11.4 µM | activity change, negative = inhibition [2] 23.7% | outcome [4] | Potency [8] > 46 µM | Potency [5] > 46 µM | Potency [6] | Potency [9] | Potency [7]

Clc1ccccc1-c1ccc2ncnc(NCCN3CCOCC3)c2c1
inactive: activity change, negative = inhibition [3] 13.8% | outcome [4] | Potency [8] > 46 µM | Potency [5] > 46 µM | Potency [6] | Potency [7]
